Reference: PubChem BioAssay (NCATS)
Inconclusive results are not listed. Activity calls are given as the source filed them. Unless noted, the call rests on the fitted dose curve. Numbered stars: 1 amine (or outer) side, 2 acyl side, 3 side chain; on linkers, the order of the positions; unused ones are H or OH. Starred links: 1 amine or outer side, 2 acyl side, 3 side chain; linkers in the order of their positions; H or OH if unused. Positions of bridges follow the written chain, without caps; N, C: chain ends. Bridge positions count the residues as written; N and C are the ends. Non-standard residues stand in square brackets, D forms with d. Square brackets hold non-standard residues; d marks the D form. Residues, ends and D or L forms follow the SMILES beside them. Peptide text beside a SMILES is read from it. I, II: the chains in the order shown. ξ: configuration not given here. *: point of attachment. Actinocin(9to1) = Cc1c2oc3c(C)ccc(C(=O)[*:1])c3nc-2c(C(=O)[*:2])c(N)c1=O; ΔAla(3-NHCONH2) = NC(=O)NC=C(N)C(=O)O; X1 = NC1=NCCC(C(N[*:1])C(=O)[*:2])N1; NMeV = CN[C@H](C(=O)O)C(C)C; ξβ3hOrn = NCCCC(N)CC(=O)*; Dap = NC[CH](N)C(=O)O; Sar = CNCC(=O)O

Tests used:
[1] = qHTS for Inhibitors of the Functional Ribonucleoprotein Complex (vRNP) of Lassa (LASV) Arenavirus: LASV Primary Screen - GLuc reporter signal (AID 1347082; calls by dose curve; tested in HEK293 reporter line; further: series mostly up to about 57 µM; nearly all actives have a fitted effect of over 60% in size)
[2] = qHTS for Inhibitors of the Functional Ribonucleoprotein Complex (vRNP) of Lassa (LASV) Arenavirus: Viability assay - alamar blue signal for LASV Primary Screen (AID 1347083; calls by dose curve; tested in HEK293 reporter line; further: nearly all actives have a fitted effect of over 80% in size; further: potency means the concentration at half of the fitted maximal effect; on activity change, negative = reduced viability: series mostly up to about 57 µM)
[3] = qHTS for Inhibitors of the Functional Ribonucleoprotein Complex (vRNP) of Lymphocytic Choriomeningitis Arenaviruses (LCMV): Viability assay - alamar blue signal for LCMV Primary Screen (AID 1347085; calls by dose curve; tested in HEK293 reporter line; further: nearly all actives have a fitted effect of over 80% in size; further: potency means the concentration at half of the fitted maximal effect; on activity change, negative = lower viability: series mostly up to about 57 µM)
[4] = target: Nucleoprotein (Lymphocytic choriomeningitis virus (strain Armstrong)) (UniProt P09992); assay: qHTS for Inhibitors of the Functional Ribonucleoprotein Complex (vRNP) of Lymphocytic Choriomeningitis Arenaviruses (LCMV): LCMV Primary Screen - GLuc reporter signal (AID 1347086); further: series mostly up to about 57 µM; nearly all actives have a fitted effect of over 70% in size
Nucleoprotein (Lymphocytic choriomeningitis virus (strain Armstrong)), sequence (P09992 whole entry, looked up): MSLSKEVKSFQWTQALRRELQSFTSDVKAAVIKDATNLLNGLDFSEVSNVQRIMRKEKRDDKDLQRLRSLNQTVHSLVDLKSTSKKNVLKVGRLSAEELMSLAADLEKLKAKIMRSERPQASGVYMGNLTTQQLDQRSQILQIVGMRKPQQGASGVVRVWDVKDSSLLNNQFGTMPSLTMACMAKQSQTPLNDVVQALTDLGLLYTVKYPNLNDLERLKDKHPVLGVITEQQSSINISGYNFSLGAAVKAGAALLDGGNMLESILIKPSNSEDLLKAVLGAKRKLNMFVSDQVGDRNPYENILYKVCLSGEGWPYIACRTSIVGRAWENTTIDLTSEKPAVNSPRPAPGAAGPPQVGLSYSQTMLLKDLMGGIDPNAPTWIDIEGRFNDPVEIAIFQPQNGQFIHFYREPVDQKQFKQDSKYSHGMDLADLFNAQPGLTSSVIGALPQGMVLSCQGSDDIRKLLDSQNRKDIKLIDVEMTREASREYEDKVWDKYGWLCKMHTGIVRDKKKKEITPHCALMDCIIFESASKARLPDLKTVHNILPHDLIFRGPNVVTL
On the % scale 0 is the no-effect control and ±100 the full control effect.

O=C1NC(=O)C(c2ccccc2)(c2ccccc2)N1
inactive: Potency [1] | Potency [2] | Potency [3] | Potency [4]

CN(C)CCc1c[nH]c2ccc(CS(=O)(=O)N3CCCC3)cc12
inactive: Potency [1] | Potency [2] | Potency [3] | Potency [4]

Nc1cc(-c2ccncc2)c[nH]c1=O
inactive: Potency [1] | Potency [2] | Potency [3] | Potency [4]

O=C(O)COCCN1CCN(C(c2ccccc2)c2ccc(Cl)cc2)CC1 (stereo unspecified)
inactive: Potency [1] | Potency [2] | Potency [3] | Potency [4]

CNCCCC1c2ccccc2C=Cc2ccccc21
inactive: Potency [1] | Potency [2] | Potency [3] | Potency [4]

CN1CC(=O)N/C1=N/C(=O)Nc1cccc(Cl)c1
inactive: Potency [1] | Potency [2] | Potency [3] | Potency [4]

C[C@@H](c1ncncc1F)C(O)(Cn1cncn1)c1ccc(F)cc1F (stereo partly specified)
inactive: Potency [1] | Potency [2] | Potency [3] | Potency [4]

CCC1C(=O)OCC1Cc1cncn1C (stereo unspecified)
inactive: Potency [1] | Potency [2] | Potency [3] | Potency [4]

CNC1(C)C2CCC(C2)C1(C)C (stereo unspecified)
inactive: Potency [1] | Potency [2] | Potency [3] | Potency [4]

O=NN(CCCl)C(=O)NCCCl
inactive: Potency [1] | Potency [2] | Potency [3] | Potency [4]

CN(C)CCc1c[nH]c2ccc(C[C@H]3COC(=O)N3)cc12
inactive: Potency [1] | Potency [2] | Potency [3] | Potency [4]

CCCNC(=O)NS(=O)(=O)c1ccc(Cl)cc1
inactive: Potency [1] | Potency [2] | Potency [3] | Potency [4]

Cc1ccnc2c1NC(=O)c1cccnc1N2C1CC1
inactive: Potency [1] | Potency [2] | Potency [3] | Potency [4]

CO/N=C1\CN(c2nc3c(cc2F)c(=O)c(C(=O)O)cn3C2CC2)CC1CN (stereo unspecified)
inactive: Potency [1] | Potency [2] | Potency [3] | Potency [4]

COc1ccccc1OCC(O)COC(N)=O (stereo unspecified)
inactive: Potency [1] | Potency [2] | Potency [3] | Potency [4]

CCCN(CCC)S(=O)(=O)c1ccc(C(=O)O)cc1
inactive: Potency [1] | Potency [2] | Potency [3] | Potency [4]

NCCCC(N)CC(=O)NCC1NC(=O)C(CO)NC(=O)C(N)CNC(=O)C(C2CCN=C(N)N2)NC(=O)C(=CNC(N)=O)NC1=O (stereo not drawn) (H-[Dap]S[Dap](ξβ3hOrn)[ΔAla(3-NHCONH2)][X1]; lactam 1-C; configuration not given here)
inactive: activity change, negative = inhibition [1] 2.05% [at 0.757 µM] | activity change, negative = reduced viability [2] -7.39% [at 0.757 µM] | activity change, negative = lower viability [3] -4.22% [at 0.757 µM] | activity change, negative = inhibition [4] -2.08% [at 0.757 µM]

Cc1ccc(O)c([C@H](CCN(C(C)C)C(C)C)c2ccccc2)c1
inactive: Potency [1] | Potency [2] | Potency [3] | Potency [4]

Cc1c2oc3c(C)ccc(C(=O)N[C@@H]4C(=O)N[C@H](C(C)C)C(=O)N5CCC[C@H]5C(=O)N(C)CC(=O)N(C)[C@@H](C(C)C)C(=O)O[C@@H]4C)c3nc-2c(C(=O)N[C@@H]2C(=O)N[C@H](C(C)C)C(=O)N3CCC[C@H]3C(=O)N(C)CC(=O)N(C)[C@@H](C(C)C)C(=O)O[C@@H]2C)c(N)c1=O (I: T[dV]P[Sar][NMeV] / II: T[dV]P[Sar][NMeV]; ester I:1-I:C, II:1-II:C; linker I:N-II:N via Actinocin(9to1))
inactive: Potency [1] | Potency [2] | Potency [3] | Potency [4]

O=C1CCC(N2C(=O)c3ccccc3C2=O)C(=O)N1 (stereo unspecified)
inactive: Potency [1] | Potency [2] | Potency [3] | Potency [4]

Cc1c(OCC(F)(F)F)ccnc1CS(=O)c1nc2ccccc2[nH]1 (stereo unspecified)
inactive: Potency [1] | Potency [2] | Potency [3] | Potency [4]

CO[C@@H](C(=O)N1Cc2[nH]nc(NC(=O)c3ccc(N4CCN(C)CC4)cc3)c2C1)c1ccccc1
inactive: Potency [1] | Potency [4]
active: Potency [2] 4.85 µM | Potency [3] 6.85 µM

CC(C)[N+](C)(CCOC(=O)C1c2ccccc2Oc2ccccc21)C(C)C
inactive: Potency [1] | Potency [2] | Potency [3] | Potency [4]

O=C1[C@H](CC[C@H](O)c2ccc(F)cc2)[C@@H](c2ccc(O)cc2)N1c1ccc(F)cc1
inactive: Potency [1] | Potency [2] | Potency [3] | Potency [4]

NC(=O)c1cn(Cc2c(F)cccc2F)nn1
inactive: Potency [1] | Potency [2] | Potency [3] | Potency [4]

COC(=O)[C@H]1[C@H]2C[C@@H]3c4[nH]c5cc(OC)ccc5c4CCN3C[C@H]2C[C@@H](OC(=O)c2cc(OC)c(OC)c(OC)c2)[C@@H]1OC
inactive: Potency [1] | Potency [2] | Potency [3] | Potency [4]

CN(C)C(=N)N=C(N)N
inactive: Potency [1] | Potency [2] | Potency [3] | Potency [4]

Oc1ccc(C2CNCCc3c2cc(O)c(O)c3Cl)cc1 (stereo unspecified)
inactive: Potency [1] | Potency [2] | Potency [3] | Potency [4]

CN(C)c1cc(NC(=O)CNC(C)(C)C)c(O)c2c1C[C@@H]1C[C@H]3[C@H](N(C)C)C(=O)C(C(N)=O)=C(O)[C@@]3(O)C(=O)C1=C2O
inactive: Potency [1] | Potency [2] | Potency [3] | Potency [4]

O=C(CCCN1CCC(O)(c2ccc(Cl)cc2)CC1)c1ccc(F)cc1
inactive: Potency [1] | Potency [2] | Potency [3] | Potency [4]

CCN(C)C(=O)Oc1cccc([C@H](C)N(C)C)c1
inactive: Potency [1] | Potency [2] | Potency [3] | Potency [4]

CC(C)(C)C(=O)OCOP(=O)(COCCn1cnc2c(N)ncnc21)OCOC(=O)C(C)(C)C
inactive: Potency [1] | Potency [2] | Potency [3] | Potency [4]

CC[C@@H](CO)NCCN[C@@H](CC)CO
inactive: Potency [1] | Potency [2] | Potency [3] | Potency [4]

CN1CCN(C2=Nc3ccccc3Oc3ccc(Cl)cc32)CC1
inactive: Potency [1] | Potency [2] | Potency [3] | Potency [4]
